Results taken from PubChem BioAssay.
Calls of active or inactive are those of the source.

How the values were obtained:
[1] = binders of probe aFSTL3 on microarray, primary screen, stem cell growth factor project, biochemical, small-molecule microarray, fluorescence 635/667 (AID 1064); details: higher = more signal;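 further: measures binding of the biotinylated anti-FSTL3 antibody to printed compounds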
[2] = binders from COS7 lysate, DM2A8 probe, primary screen, torsin A project, cell lysate, small-molecule microarray, fluorescence 635/667 (AID 1065); details: higher = more signal, COS7 lysate expressing mutant human TOR1A
[3] = binders of probe aFGF2 on microarray, primary screen, stem cell growth factor project, biochemical, small-molecule microarray, fluorescence 635/667 (AID 1067); details: higher = more signal;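 further: measures binding of biotinylated aFGF2 protein to printed compounds on slides; z-score merges feature fluorescence and signal-to-noise across triplicate slides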
[4] = binders of probe aFGF10 on microarray, primary screen, stem cell growth factor project, biochemical, small-molecule microarray, fluorescence 635/667 (AID 1071); details: higher = more signal;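 further: score merges 667 nm spot intensity and signal to noise from triplicate slides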
[5] = biological target: Neurogenic locus notch homolog protein 2 (Homo sapiens) (UniProt Q04721); experiment: Notch2 binders on small-molecule microarrays, primary screen, biochemical, small-molecule microarray, 635 nm fluorescence, stem cell growth factors (AID 1073); details: Notch2 binding, higher = more signal
[6] = biological target: Pro-neuregulin-1, membrane-bound isoform (Homo sapiens) (UniProt Q02297); experiment: NRG1 binders on small-molecule microarrays, primary screen, psychiatric disease protein project, biochemical, small-molecule microarray, fluorescence 635/667 (AID 1075); details: NRG1 binding, 635 nm fluorescence, higher = more signal;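 further: score combines 667 nm spot fluorescence with signal to noise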
[7] = test system: Neuregulin-1 EGF-like domain; experiment: binders of neuregulin-1 EGF-like domain, primary screen, biochemical, small-molecule microarray, 635 nm fluorescence (AID 1081); details: small-molecule microarray binding, higher = more signal;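 further: binding of the protein to compounds printed on small-molecule microarray slides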
[8] = FRG1 promoter luciferase signal modulators, primary screen, FRG1 inhibition for FSHD, cell-based, C2C12 myotubes, firefly/Renilla luciferase, luminescence (AID 1084); details: higher = more signal, called active from +8 up or from −8 down
[9] = binders of probe aFST on microarray, primary screen, stem cell growth factor project, biochemical, small-molecule microarray, fluorescence 635/667 (AID 1086); details: higher = more signal;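 further: score merges 667 nm fluorescence with signal-to-noise of each printed compound spot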
[10] = binders of probe aHhip on microarray, primary screen, stem cell growth factor project, biochemical, small-molecule microarray, fluorescence 635/667 (AID 1087); details: higher = more signal;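 further: score merges spot fluorescence at 667nm with spot signal to noise ratio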
[11] = test system: PRMT1 (protein arginine N-methyltransferase 1); experiment: PRMT1 binders on small-molecule microarrays, primary screen, biochemical, small-molecule microarray, 635 nm fluorescence (AID 1088); details: small-molecule microarray binding, higher = more signal;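 further: binding of Prmt1 protein to compounds spotted on small-molecule microarray slides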
[12] = yeast growth modulation, basal conditions, primary screen, YJM789 clinical isolate, OD600, 24 h (AID 1089);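 further: growth of clinical yeast isolate S. cerevisiae YJM 789 seeded 1000 cells per well; test concentration not given here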; details: S. cerevisiae YJM789 growth, higher = more signal, called active from +8 up or from −8 down
[13] = fission yeast growth modulation, primary screen, strain 972, OD600, 24 h, no modulator (AID 1090);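 further: basal condition with compound alone and no growth modifier present; test concentration not given here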; details: S. pombe 972 growth, higher = more signal, called active from +8 up or from −8 down
[14] = S. cerevisiae growth modulation with rapamycin, primary screen, strain BY4716, OD600, 96 h (AID 1091); details: higher = more signal, called active from +8 up or from −8 down; further: test concentration not given here
[15] = biological target: Torsin-1A-interacting protein 2 (Homo sapiens) (UniProt Q8NFQ8); experiment: LULL1 binders on small-molecule microarray, primary screen, cell lysate, human LULL1 lysate, 635/667 nm fluorescence (AID 1092); details: hLULL1 lysate binding, 635 nm fluorescence, higher = more signal;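 further: probe is lysate of COS7 cells overexpressing human LULL1; score merges per-feature 667 nm fluorescence with signal-to-noise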
[16] = E. coli growth modulation, two-sided OD650, primary screen, E. coli filamentation project, strain DRC41, 24 h (AID 1093); details: OD650, 24 h, higher = more signal, called active from +8 up or from −8 down;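 further: MC1000 strain lacking acrAB efflux and sulA so SOS filamentation is blocked; test concentration not given here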
[17] = small-molecule microarray binders of probe aLefty2, primary screen, biochemical, biotinylated probe, 635/667 nm fluorescence (AID 1094); details: higher = more signal;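 further: score merges spot fluorescence near 667 nm with spot signal-to-noise ratio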
[18] = test system: Noggin (protein binding on small-molecule microarray); experiment: Noggin binders on small-molecule microarray, primary screen, biochemical, 635/667 nm fluorescence (AID 1095); details: 635 nm fluorescence, higher = more signal;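 further: score merges 667 nm feature fluorescence with signal to noise over triplicate slides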
[19] = biological target: Neurogenic locus notch homolog protein 3 (Homo sapiens) (UniProt Q9UM47); experiment: NOTCH3 binders on small-molecule microarray, primary screen, biochemical, 635/667 nm fluorescence (AID 1096); details: NOTCH3 binding, 635 nm fluorescence, higher = more signal
[20] = small-molecule microarray binders of probe aEGFR, primary screen, biochemical, biotinylated probe, 635/667 nm fluorescence (AID 1097); details: higher = more signal;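 further: probe is a biotinylated anti-EGFR antibody binding compounds printed on slides; score combines fluorescence near 667 nm and signal to noise of each spot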

Chain of Pro-neuregulin-1, membrane-bound isoform (Homo sapiens) (Q02297 whole entry, looked up, the tested form may be a part, canonical isoform): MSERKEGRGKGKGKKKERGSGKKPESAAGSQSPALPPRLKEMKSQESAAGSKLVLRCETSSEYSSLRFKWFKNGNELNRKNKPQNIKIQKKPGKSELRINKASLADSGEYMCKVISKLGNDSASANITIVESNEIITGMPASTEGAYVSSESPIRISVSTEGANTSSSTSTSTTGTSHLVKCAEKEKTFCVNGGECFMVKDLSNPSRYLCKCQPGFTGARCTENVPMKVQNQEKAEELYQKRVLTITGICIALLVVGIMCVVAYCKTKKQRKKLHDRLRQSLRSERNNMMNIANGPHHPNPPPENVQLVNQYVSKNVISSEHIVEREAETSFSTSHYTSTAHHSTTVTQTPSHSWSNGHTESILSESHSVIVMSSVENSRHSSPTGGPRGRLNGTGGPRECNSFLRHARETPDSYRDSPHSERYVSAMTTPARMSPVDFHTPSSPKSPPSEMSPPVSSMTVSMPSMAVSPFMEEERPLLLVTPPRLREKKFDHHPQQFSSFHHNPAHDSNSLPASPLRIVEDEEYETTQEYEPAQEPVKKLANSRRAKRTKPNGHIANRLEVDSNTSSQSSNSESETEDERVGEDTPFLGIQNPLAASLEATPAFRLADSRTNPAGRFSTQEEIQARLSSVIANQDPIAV
Chain of Neurogenic locus notch homolog protein 2 (Homo sapiens) (Q04721 whole entry, looked up, canonical isoform): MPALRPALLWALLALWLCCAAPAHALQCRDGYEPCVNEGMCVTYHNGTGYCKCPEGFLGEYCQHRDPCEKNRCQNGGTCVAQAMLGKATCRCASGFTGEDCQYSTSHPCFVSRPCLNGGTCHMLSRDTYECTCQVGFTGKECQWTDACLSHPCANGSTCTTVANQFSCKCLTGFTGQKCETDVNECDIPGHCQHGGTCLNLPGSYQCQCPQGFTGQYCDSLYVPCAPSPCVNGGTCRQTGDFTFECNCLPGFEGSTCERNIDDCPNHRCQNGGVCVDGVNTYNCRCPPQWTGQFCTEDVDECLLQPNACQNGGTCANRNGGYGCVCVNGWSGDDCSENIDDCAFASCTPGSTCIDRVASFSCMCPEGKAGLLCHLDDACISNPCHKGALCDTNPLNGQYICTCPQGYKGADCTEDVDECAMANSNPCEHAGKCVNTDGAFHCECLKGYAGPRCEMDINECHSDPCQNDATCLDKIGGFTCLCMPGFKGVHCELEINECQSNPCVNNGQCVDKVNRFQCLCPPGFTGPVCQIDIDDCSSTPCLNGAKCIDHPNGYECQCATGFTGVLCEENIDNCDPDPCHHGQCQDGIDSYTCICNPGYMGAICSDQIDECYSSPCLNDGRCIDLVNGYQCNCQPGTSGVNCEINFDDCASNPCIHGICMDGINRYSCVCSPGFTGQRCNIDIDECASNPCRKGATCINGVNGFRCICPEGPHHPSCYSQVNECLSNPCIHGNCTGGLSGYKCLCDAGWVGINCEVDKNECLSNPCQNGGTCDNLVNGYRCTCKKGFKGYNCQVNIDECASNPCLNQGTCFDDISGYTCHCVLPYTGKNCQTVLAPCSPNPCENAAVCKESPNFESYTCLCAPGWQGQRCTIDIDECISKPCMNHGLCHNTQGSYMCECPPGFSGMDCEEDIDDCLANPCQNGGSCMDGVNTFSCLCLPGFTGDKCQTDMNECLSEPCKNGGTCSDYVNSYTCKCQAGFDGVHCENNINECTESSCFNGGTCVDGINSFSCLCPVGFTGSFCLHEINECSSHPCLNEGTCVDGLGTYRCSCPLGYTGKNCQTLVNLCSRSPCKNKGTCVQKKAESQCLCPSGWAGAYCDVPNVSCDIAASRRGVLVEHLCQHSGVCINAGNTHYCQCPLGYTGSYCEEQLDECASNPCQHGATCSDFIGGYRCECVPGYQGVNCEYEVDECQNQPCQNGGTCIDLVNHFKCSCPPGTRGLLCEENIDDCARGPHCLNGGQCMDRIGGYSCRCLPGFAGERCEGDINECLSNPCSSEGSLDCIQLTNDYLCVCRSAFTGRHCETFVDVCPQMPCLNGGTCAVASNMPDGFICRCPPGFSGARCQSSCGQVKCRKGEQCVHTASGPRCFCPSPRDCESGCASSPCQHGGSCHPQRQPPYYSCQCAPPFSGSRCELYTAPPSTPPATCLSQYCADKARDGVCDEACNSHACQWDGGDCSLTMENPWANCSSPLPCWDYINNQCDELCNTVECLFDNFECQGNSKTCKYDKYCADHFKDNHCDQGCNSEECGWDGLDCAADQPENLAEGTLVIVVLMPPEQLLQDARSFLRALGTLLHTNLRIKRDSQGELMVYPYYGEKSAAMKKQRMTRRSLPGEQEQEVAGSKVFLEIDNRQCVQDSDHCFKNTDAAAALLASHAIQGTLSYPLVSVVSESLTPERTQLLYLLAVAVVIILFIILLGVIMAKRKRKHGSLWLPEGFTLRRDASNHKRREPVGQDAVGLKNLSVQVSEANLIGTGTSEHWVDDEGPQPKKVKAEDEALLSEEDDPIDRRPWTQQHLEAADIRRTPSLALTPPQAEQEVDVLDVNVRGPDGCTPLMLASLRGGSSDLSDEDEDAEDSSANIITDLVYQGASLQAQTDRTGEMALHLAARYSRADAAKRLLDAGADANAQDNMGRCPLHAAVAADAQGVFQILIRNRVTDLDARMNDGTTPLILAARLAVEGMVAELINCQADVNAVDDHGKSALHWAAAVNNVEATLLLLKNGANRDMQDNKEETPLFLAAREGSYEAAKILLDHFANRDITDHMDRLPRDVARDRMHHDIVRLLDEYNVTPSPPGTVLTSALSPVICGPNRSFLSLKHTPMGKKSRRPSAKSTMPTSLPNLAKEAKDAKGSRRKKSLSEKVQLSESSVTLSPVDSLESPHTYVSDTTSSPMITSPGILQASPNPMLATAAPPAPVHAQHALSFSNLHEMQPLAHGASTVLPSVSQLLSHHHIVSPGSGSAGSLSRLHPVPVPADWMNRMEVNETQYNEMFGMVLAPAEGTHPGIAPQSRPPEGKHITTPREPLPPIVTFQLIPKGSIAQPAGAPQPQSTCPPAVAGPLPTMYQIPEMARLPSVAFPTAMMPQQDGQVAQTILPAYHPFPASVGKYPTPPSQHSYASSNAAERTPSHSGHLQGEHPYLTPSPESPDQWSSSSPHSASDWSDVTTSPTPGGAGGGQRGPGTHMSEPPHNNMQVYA
Chain of Torsin-1A-interacting protein 2 (Homo sapiens) (Q8NFQ8 whole entry, looked up): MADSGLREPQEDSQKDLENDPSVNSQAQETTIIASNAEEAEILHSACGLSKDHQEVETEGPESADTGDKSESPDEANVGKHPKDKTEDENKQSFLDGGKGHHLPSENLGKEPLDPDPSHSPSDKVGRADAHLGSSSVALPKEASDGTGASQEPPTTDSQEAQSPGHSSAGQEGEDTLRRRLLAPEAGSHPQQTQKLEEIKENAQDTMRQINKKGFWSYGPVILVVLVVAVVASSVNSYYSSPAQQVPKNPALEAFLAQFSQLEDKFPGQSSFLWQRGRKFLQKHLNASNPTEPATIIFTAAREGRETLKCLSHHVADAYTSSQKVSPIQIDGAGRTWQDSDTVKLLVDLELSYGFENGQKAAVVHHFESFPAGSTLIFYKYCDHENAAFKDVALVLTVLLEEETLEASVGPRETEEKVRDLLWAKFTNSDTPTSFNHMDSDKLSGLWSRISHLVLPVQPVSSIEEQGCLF

Compound	composite z-score [1]	composite z-score [2]	composite z-score [3]	composite z-score [4]	composite z-score [5]	composite z-score [6]	composite z-score [7]	z-score [8]	composite z-score [9]	composite z-score [10]	composite z-score [11]	z-score [12]	z-score [13]	z-score [14]	composite z-score [15]	z-score [16]	composite z-score [17]	composite z-score [18]	composite z-score [19]	composite z-score [20]
COc1cccc([C@H]2Oc3ccc(OC)cc3C(=NOCC[C@@H]3C=C[C@H](OC(C)=O)[C@@H](COC(C)=O)O3)[C@@H]2O)c1	-0.478	0.459	-0.017	0.577	0.895	1.28	0.773	1.52 (inactive)	0.366	-0.21	0.829	0.243 (inactive)	0.594 (inactive)	0.0357 (inactive)	1	0.677 (inactive)	-0.0769	0.475	0.647	0.0281
CCOC(=O)[C@H](Cc1ccccc1)NC(=O)CCC1CC(OC(=O)NCc2cccc3ccccc23)CC2(CCCC(COC(=O)NCCc3ccc(Cl)cc3)O2)O1 (stereo not given in full)	-0.487	0.0381	-0.205	0.13	0.597	0.108	0.966	0.903 (inactive)	-0.0328	-0.0645	1.15	-0.69 (inactive)	-0.0785 (inactive)	-0.647 (inactive)	1.3	-0.159 (inactive)	-0.253	0.448	0.974	-0.0922
O=C1[C@H]2[C@H]3[C@H](O)[C@H](O)CC(=NOCc4ccccc4)[C@H]3CC[C@H]2C(=O)N1C1CCCCC1	-0.483	0.357	-0.0934	0.412	0.691	0.195	1.03	0.111 (inactive)	0.404	-0.0645	0.542	-0.577 (inactive)	-0.355 (inactive)	-0.858 (inactive)	1.23	0.119 (inactive)	-0.162	0.423	1.14	-0.0691
O=C1CCCC=C1C(O)COCc1ccccc1 (stereo not given)	-0.356	0.217	-0.214	0.225	-0.263	-0.179	0.332	0.91 (inactive)	-0.302	-0.194	-0.544	0.249 (inactive)	-0.233 (inactive)	0.456 (inactive)	-0.395	0.202 (inactive)	-0.212	0.022	-0.256	-0.142
COC(=O)[C@H](C)NC(=O)CCC1CC(OC(=O)NCc2ccc3c(c2)OCO3)CC2(CCCC(COC(=O)NCCC(C)C)O2)O1 (stereo not given in full)	-0.312	0.255	-0.0837	0.338	0.821	1.14	0.808	1.52 (inactive)	0.0929	-0.318	1.55	-0.916 (inactive)	-0.031 (inactive)	-1.24 (inactive)	2.28	0.861 (inactive)	-0.166	0.501	0.437	-0.0858
CCN1C(=O)[C@H]2[C@@H]3C(=CC[C@H]2C1=O)C(=O)[C@H]1O[C@H]1[C@H]3O	-0.538	-0.0147	-0.0996	0.465	0.613	0.0141	0.73	-2.63 (inactive)	0.167	-0.0346	0.833	0.367 (inactive)	-0.3 (inactive)	0.247 (inactive)	-0.176	-0.763 (inactive)	-0.138	0.609	0.732	0.0107
CCOC(=O)NN=C1C[C@@H](O)[C@@H](O)[C@@H]2[C@@H]3C(=O)N(c4ccc(F)cc4F)C(=O)[C@@H]3CC[C@H]12	-0.496	0.364	-0.0131	0.202	0.501	-0.0227	0.158	0.816 (inactive)	0.411	-0.137	-0.334	-0.01 (inactive)	-0.816 (inactive)	-0.155 (inactive)	-0.35	0.786 (inactive)	-0.185	0.555	0.625	0.021
CON=C(C)CCN1CCc2nc(-c3ccccc3)c(-c3ccccc3)cc2C1	-0.262	-0.052	-0.128	-0.149	0.195	0.387	-0.961	0.953 (inactive)	0.0046	-0.201	0.0214	-1.08 (inactive)	-17.2 (active)	-3.67 (inactive)	-0.919	1.69 (inactive)	-0.0699	0.107	0.556	-0.158
COc1ccc(COC(=O)NN=C2C[C@@H](O)[C@@H](O)[C@@H]3[C@@H]4C(=O)N(C[C@@H]5CCCO5)C(=O)[C@@H]4CC[C@@H]23)cc1	-0.227	0.359	-0.156	0.878	-0.0739	0.393	0.775	-0.913 (inactive)	0.0269	-0.117	0.674	0.137 (inactive)	0.467 (inactive)	-0.389 (inactive)	0.486	0.859 (inactive)	-0.145	0.585	0.106	-0.1
COc1ccc(OC[C@@H]2CC3[C@@H](c4ccc(Br)cc4)[C@H](C)CC[C@H]3C(=O)O2)cc1 (stereo not given in full)	-0.416	0.138	-0.142	0.0248	0.407	0.093	-0.216	-0.321 (inactive)	0.204	-0.0645	0.112	-0.251 (inactive)	-2.64 (inactive)	0.0176 (inactive)	0.82	-0.145 (inactive)	-0.158	0.991	0.509	-0.159
O=C(NN=C1C[C@@H](O)[C@@H](O)[C@@H]2[C@@H]3C(=O)N(Cc4ccc5c(c4)OCO5)C(=O)[C@@H]3CC[C@@H]12)OCc1ccccc1	0.595	-0.183	-0.0467	0.107	0.133	0.022	-0.17	1.78 (inactive)	0.312	-0.134	-0.0443	0.186 (inactive)	-0.475 (inactive)	-0.4 (inactive)	0.418	0.885 (inactive)	0.0026	-0.0248	-0.142	-0.0433
